Data taken from ChEMBL document CHEMBL3433997, “St. Jude Leishmania screening dataset” (2016).

Columns and labels:
Type in all cases: functional
[1] = molecular target: Solute carrier family 2, facilitated glucose transporter member 1 (Homo sapiens) (UniProt P11166); assay: ST_JUDE_LEISH: Cytotoxicity at 2uM final concentration against transgenic Leishmania Mexicana promastigotes LmGLUT1 that are glucose transport deficient and complemented with the human glucose transporter GLUT1. Activity is measured by DNA content using SYBR green in vitro
[2] = molecular target: Hexose transporter 1 (Plasmodium falciparum) (UniProt O97467); assay: ST_JUDE_LEISH: Cytotoxicity at 2uM final concentration against transgenic Leishmania Mexicana promastigotes LmPfHT that are glucose transport deficient and complemented with the Plasmodium falciparum hexose transporter. Activity is measured by DNA content using SYBR green in vitro
[3] = molecular target: Glucose transporter (Leishmania mexicana) (UniProt O61059); assay: ST_JUDE_LEISH: Cytotoxicity at 2uM final concentration against transgenic Leishmania Mexicana promastigotes LmGT2 that are glucose transport deficient and complemented with the L. Mexicana glucose transporter 2. Activity is measured by DNA content using SYBR green in vitro

Solute carrier family 2, facilitated glucose transporter member 1 (Homo sapiens), sequence (P11166 whole entry): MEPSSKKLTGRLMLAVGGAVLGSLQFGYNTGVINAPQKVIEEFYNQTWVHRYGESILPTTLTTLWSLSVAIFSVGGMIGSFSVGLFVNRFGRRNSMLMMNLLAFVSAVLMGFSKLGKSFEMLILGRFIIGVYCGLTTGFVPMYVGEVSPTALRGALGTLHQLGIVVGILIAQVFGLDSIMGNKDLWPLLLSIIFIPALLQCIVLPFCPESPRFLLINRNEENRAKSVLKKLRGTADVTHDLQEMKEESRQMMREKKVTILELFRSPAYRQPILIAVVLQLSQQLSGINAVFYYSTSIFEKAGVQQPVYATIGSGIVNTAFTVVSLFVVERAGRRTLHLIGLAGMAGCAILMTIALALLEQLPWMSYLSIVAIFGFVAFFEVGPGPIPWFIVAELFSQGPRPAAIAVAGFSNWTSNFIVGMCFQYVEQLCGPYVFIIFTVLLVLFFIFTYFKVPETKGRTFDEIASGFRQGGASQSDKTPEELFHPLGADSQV

## c1ccc(CCNc2ccnc(Nc3ccc4[nH]nnc4c3)n2)cc1
[1]
  inhibition: 14.1%
[2]
  inhibition: 13.9%
[3]
  inhibition: 10.8%

## CC(=O)NCCNc1cc(N2CCc3ncnc(Nc4ccc(OCc5c(F)cccc5F)c(Cl)c4)c3C2)ncn1
[1]
  inhibition: 0.69%
[2]
  inhibition: 1.6%
[3]
  inhibition: 1.84%

## Cc1ccc(Nc2nccc(Nc3ccc4c(c3)nc(Nc3cc(C(C)(C)C)on3)n4C)n2)cc1S(C)(=O)=O
[1]
  inhibition: 3.26%
[2]
  inhibition: 5.38%
[3]
  inhibition: -1.41%

## O=C(/C=C/c1ccc(Cl)c(Cl)c1)N1CCC(CN2CCC(c3c[nH]c4ncccc34)CC2)CC1
[1]
  inhibition: 4.3%
[2]
  inhibition: 3.52%
[3]
  inhibition: 2.38%

## O=C(Nc1ccc(F)cc1)c1ccc(C(=O)NC2CCN(CC3CCCCC3)CC2)cc1
[1]
  inhibition: 19.2%
[2]
  inhibition: 16.6%
[3]
  inhibition: 11.7%

## NCCNc1ccc([N+](=O)[O-])cc1C(=O)Nc1cccc(Cl)c1
[1]
  inhibition: 2.71%
[2]
  inhibition: 4.41%
[3]
  inhibition: 2.22%

## CCCCCCNC(=O)c1nn(CCN2CCC(N3CCCC3)CC2)cc1-c1ccc(Cl)c(Cl)c1
[1]
  inhibition: 0.97%
[2]
  inhibition: 1.84%
[3]
  inhibition: 1.8%

## Cc1nc(C)c(CC(=O)Nc2ccc(-c3cccc(-c4nc5cccc(C)c5[nH]4)c3)cc2)s1
[1]
  inhibition: 2.82%
[2]
  inhibition: 2.89%
[3]
  inhibition: 4.14%

## Cc1cc(OCCCN2CCCCC2C)ccc1NC(=O)COc1ccc(Cl)cc1C(=O)c1cc(Cl)cc(C#N)c1 (centres undefined)
[1]
  inhibition: 74.2%
[2]
  inhibition: 78.3%
[3]
  inhibition: 58%

## CCCC(C)N(Cc1ccc(C(C)(C)C)cc1)C(=O)c1cccc(C#N)c1 (centres undefined)
[1]
  inhibition: -1.28%
[2]
  inhibition: 0.07%
[3]
  inhibition: -1.38%

## CC(C)CCNC(=O)C1Cc2c([nH]c3ccc(Br)cc23)C2(CCN(Cc3ccccc3)CC2)N1 (centres undefined)
[1]
  inhibition: 104%
[2]
  inhibition: 103%
[3]
  inhibition: 94.2%

## NC(=O)C1CCN(Cc2cccc(-c3cccc(-c4nc5cc(F)ccc5[nH]4)c3)c2)CC1
[1]
  inhibition: -0.94%
[2]
  inhibition: 1.68%
[3]
  inhibition: 1.45%

## Nc1nc(N)c2c(Oc3ccc(Cl)c(Cl)c3)cccc2n1
[1]
  inhibition: 0.48%
[2]
  inhibition: -0.05%
[3]
  inhibition: -3.94%

## COc1cc2ccccc2c(OC)c1CCNCCCCNCCc1c(OC)cc2ccccc2c1OC
[1]
  inhibition: 10.9%
[2]
  inhibition: 12.1%
[3]
  inhibition: 14.6%

## O=S(=O)(NCCN1CCCC1)c1ccc(-c2ccc(CNCc3ccccc3)cc2)cc1
[1]
  inhibition: 2.85%
[2]
  inhibition: 1.2%
[3]
  inhibition: -0.93%

## CC(C)COc1ccc(Cl)cc1Nc1nc(-c2nc3ccccc3[nH]2)cs1
[1]
  inhibition: 2.76%
[2]
  inhibition: 1.35%
[3]
  inhibition: 1.01%

## COc1ccc(CCNCc2cc3c(C(C)(C)C)nn(-c4ccc(Cl)cc4)c3[nH]c2=O)cc1OC
[1]
  inhibition: -2.79%
[2]
  inhibition: -2.78%
[3]
  inhibition: -5.42%

## COc1ccc(-c2cn3c(C(=O)Nc4ccccc4Cl)c(-c4ccccc4)c4c3n2CCCC4)cc1
[1]
  inhibition: 0.33%
[2]
  inhibition: 0.92%
[3]
  inhibition: -0.58%

## CCNC[C@@H](O)[C@H](Cc1ccccc1)NC(=O)c1cc2c3c(c1)c(CC)cn3CCS(=O)(=O)N2C
[1]
  inhibition: 0.67%
[2]
  inhibition: 0.11%
[3]
  inhibition: -0.02%

## Cc1cc(NCCC(=O)NCCOc2ccccc2)nc(NCCc2ccccc2)n1
[1]
  inhibition: 7.78%
[2]
  inhibition: 5.18%
[3]
  inhibition: 0.66%

## c1cncc(-c2cc(N3CCc4ccccc4C3)nc(-c3ccncc3)n2)c1
[1]
  inhibition: 8.78%
[2]
  inhibition: 7.89%
[3]
  inhibition: 4.28%

## O=C(NCCCCCN1CCC(c2c[nH]c3ccccc23)CC1)Nc1ccc(I)cc1
[1]
  inhibition: 11%
[2]
  inhibition: 5.79%
[3]
  inhibition: 9.45%

## CC(=O)Nc1ccc(CNC2Cc3ccc(-c4ccc(Cl)c(Cl)c4)cc3C2)cc1 (centres undefined)
[1]
  inhibition: -0.97%
[2]
  inhibition: -1.57%
[3]
  inhibition: -0.25%

## CC(C)CNC(=O)c1cncc(-c2ccc(CN(C)C3CCN(C)CC3)cc2)c1
[1]
  inhibition: 4.89%
[2]
  inhibition: 5.48%
[3]
  inhibition: 1.87%

## CCC(ON1C(N)=NC(N)=NC1(C)C)c1ccccc1 (centres undefined)
[1]
  inhibition: -1.61%
[2]
  inhibition: -0.45%
[3]
  inhibition: -3.19%

## COCCNCc1ccc(-c2ccc(CNC3CCN(Cc4ccccc4)CC3)cc2)cc1
[1]
  inhibition: 0.78%
[2]
  inhibition: 2.82%
[3]
  inhibition: 5.2%

## COc1ccc2ccccc2c1CNCC1CCN(CC2CCCCC2)CC1
[1]
  inhibition: 1.54%
[2]
  inhibition: -0.57%
[3]
  inhibition: -1.88%

## Cc1cc(NCCC(=O)Nc2ccccc2)nc(NCCc2ccc(F)cc2)n1
[1]
  inhibition: 3.19%
[2]
  inhibition: 3.34%
[3]
  inhibition: 1.6%

## CCCCC(CC)C(=O)C(NC(=O)[C@H](CSC(c1ccccc1)(c1ccccc1)c1ccccc1)NC(=O)OC(C)(C)C)C(=O)OC (some centres undefined)
[1]
  inhibition: 3.84%
[2]
  inhibition: 3.76%
[3]
  inhibition: 3.51%

## O=C(c1ccccc1NN=C1C(=O)N(c2ccccc2)N=C1c1ccccc1)N1CCOCC1
[1]
  inhibition: -1.67%
[2]
  inhibition: 1.67%
[3]
  inhibition: 8.03%

## CCCc1cc(Cc2cnc(N)nc2N)cc(CCC)c1OCCCCC(=O)O
[1]
  inhibition: 1.12%
[2]
  inhibition: 1.3%
[3]
  inhibition: 0.16%

## Cc1nc(-c2cccc(NCc3ccccc3)c2)[nH]c1C
[1]
  inhibition: 6.94%
[2]
  inhibition: 7.04%
[3]
  inhibition: 1.13%

## CC(=O)N1CCC(C(=O)Nc2ccc(-c3cccc(-c4nc5cccc(C)c5[nH]4)c3)cc2)CC1
[1]
  inhibition: 2.37%
[2]
  inhibition: 0.21%
[3]
  inhibition: 0.44%
